Test results: ChEMBL document CHEMBL5308504, “Tm Shift (DSF) assay results for EUbOPEN Chemogenomics Library” (2023)

Experiments:
[1] = target: Bromodomain-containing protein 4 (Homo sapiens) (UniProt O60885); conditions: Compound concentration 20.0 uM, Protein concentration 2.0 uM, Result type QC Liability
[2] = target: T1, Transcription intermediary factor 1-alpha (Homo sapiens) (UniProt O15164); conditions: Compound concentration 20.0 uM, Protein concentration 2.0 uM, Result type QC Liability
T1 sequence (whole entry): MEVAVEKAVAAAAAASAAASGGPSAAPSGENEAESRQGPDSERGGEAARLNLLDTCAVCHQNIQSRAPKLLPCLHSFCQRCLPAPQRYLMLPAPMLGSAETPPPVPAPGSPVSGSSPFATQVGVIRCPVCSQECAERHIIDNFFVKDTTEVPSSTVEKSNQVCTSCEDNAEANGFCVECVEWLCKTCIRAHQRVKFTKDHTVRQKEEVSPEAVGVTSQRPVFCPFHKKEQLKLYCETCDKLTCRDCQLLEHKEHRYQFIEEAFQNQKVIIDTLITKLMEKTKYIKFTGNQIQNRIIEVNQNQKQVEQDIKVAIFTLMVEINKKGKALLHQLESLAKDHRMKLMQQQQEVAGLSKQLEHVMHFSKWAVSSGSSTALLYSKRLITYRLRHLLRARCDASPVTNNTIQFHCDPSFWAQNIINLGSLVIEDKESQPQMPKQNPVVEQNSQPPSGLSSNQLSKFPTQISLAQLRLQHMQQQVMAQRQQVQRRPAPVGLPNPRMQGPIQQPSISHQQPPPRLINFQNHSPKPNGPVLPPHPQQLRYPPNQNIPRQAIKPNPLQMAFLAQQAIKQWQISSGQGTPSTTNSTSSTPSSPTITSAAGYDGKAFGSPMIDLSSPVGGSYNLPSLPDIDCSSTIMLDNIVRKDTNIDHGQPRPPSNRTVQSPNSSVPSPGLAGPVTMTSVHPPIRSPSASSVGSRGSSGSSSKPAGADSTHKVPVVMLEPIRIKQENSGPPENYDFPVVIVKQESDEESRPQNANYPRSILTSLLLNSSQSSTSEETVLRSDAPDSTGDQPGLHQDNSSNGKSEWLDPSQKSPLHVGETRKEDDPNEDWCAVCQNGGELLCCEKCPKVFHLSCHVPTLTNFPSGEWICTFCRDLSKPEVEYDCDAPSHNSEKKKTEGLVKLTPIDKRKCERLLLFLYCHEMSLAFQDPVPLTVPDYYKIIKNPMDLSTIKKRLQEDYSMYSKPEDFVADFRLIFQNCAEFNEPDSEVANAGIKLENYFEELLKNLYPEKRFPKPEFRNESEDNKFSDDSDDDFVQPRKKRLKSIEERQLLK

| SMILES | ΔTm [1] | ΔTm [2] |
| --- | --- | --- |
| CSc1nc2c(c(=O)n(C)c(=O)n2C)n1C | -3.81 °C | -0.92 °C |
| CCn1ccc(Nc2ncc3c(n2)-c2c(nn(C)c2-c2ccc(-c4cnn(C)c4)cc2Cl)CC3)n1 | -1.73 °C | -2.64 °C |
| CC(C=CC1=C(C)CCCC1(C)C)=CC=CC(C)=CC(=O)O | -5.12 °C | -4.24 °C |
| CCc1cc2c(cc1N1CCC(N3CCOCC3)CC1)C(C)(C)c1[nH]c3cc(C#N)ccc3c1C2=O | -2.92 °C | -0.86 °C |
| O=C(Nc1ccc(-n2nc(-c3cccnc3)cc2C(F)(F)F)cn1)c1ccc(-c2ccccc2)c(F)c1 | -2.41 °C | 0.2 °C |
| O=C(CCSCc1ccco1)NNC(=O)N1Cc2ccccc2Oc2ccc(Cl)cc21 | -3.5 °C | -1.32 °C |
| COc1cccc(CNc2ccc(S(=O)(=O)Nc3nc4ccccc4s3)cc2)c1O | 0.58 °C | 0.53 °C |
| COc1ccc(COc2ccc(Cc3cnc(N)nc3N)cc2OC)cc1 | -1.17 °C | -1.22 °C |
| O=C(O)C[C@H]1CC[C@H](c2ccc(NC(=O)c3nnc(Nc4ccc(F)c(F)c4)o3)cc2)CC1 | -0.2 °C | 0.52 °C |
| Cc1cc(S(=O)(=O)N2CC(C)(C)c3cc(-c4ccc(C(F)(F)F)cc4)ccc32)ccc1OCC(=O)O | 0.64 °C | 0.9 °C |
| CC(C)(C[C@H]1CN(S(=O)(=O)c2cccc(C(F)(F)F)c2)c2cc(-c3cc(F)cc(OC(F)F)c3)ccc2O1)C(=O)O | -6.18 °C | -2.16 °C |
| O=C1Nc2ccc(I)cc2/C1=C/c1cc(Br)c(O)c(Br)c1 | -0.9 °C | -2.17 °C |
| N#Cc1ccc(COc2ccc(Br)cc2CNCCO)cn1 | -0.82 °C | -0.53 °C |
| CCn1c(-c2nonc2N)nc2ccccc21 | -0.33 °C | -1.27 °C |
| CN(CC(=O)Nc1ccc(F)c(F)c1F)C(=O)c1ccc2c(c1)OCCO2 | -2.94 °C | -2.59 °C |
| O=C(CNCc1cc2ccccc2[nH]1)N[C@H]1CC[C@@H](c2nc3ccccc3[nH]2)CC1 | -0.08 °C | -0.53 °C |
| Cc1[nH]c2c(N3CCCCC3)c(-c3ccccc3)nn2c(=O)c1-c1ccc(O)cc1 | -1.3 °C | -2.05 °C |
| O=C(Nc1ccc(C(O)(C(F)(F)F)C(F)(F)F)cc1)c1ccc(C(F)(F)F)cc1 | -1.03 °C | -0.53 °C |

| SMILES | ΔTm [1] | ΔTm [2] |
| --- | --- | --- |
| Cc1cc(CN)cc(C)c1-c1ncn(C)c1-c1ccnc2cc(F)ccc12 | -0.64 °C | 0.17 °C |
| Cc1c(NC(=O)c2ccc(C(C)(C)C)cc2)cccc1-c1cn(C)c(=O)c(Nc2ccc(C(=O)N3CCOCC3)cc2)n1 | -9.46 °C | 0.14 °C |
| Cc1cc(OC2CCS(=O)(=O)CC2)cc(C)c1-c1cccc(COc2ccc(CCC(=O)O)c(F)c2)c1 | -5.08 °C | -3.73 °C |
| C[C@H]1CN(C2COC2)CCN1c1ccc(Nc2cc(-c3ccnc(N4CCn5c(cc6c5CC(C)(C)C6)C4=O)c3CO)cn(C)c2=O)nc1 | -1.88 °C | 0.42 °C |
| c1ccc(C(OC2CCN(CCCc3nnn[nH]3)CC2)c2ccccc2)cc1 | -1 °C | -0.6 °C |
| CN1CCN(c2ccc(/C=C(\C#N)c3ccccc3Br)cc2)CC1 | -4.31 °C | -4.7 °C |
| CS(=O)(=O)NCC[C@H](NC(=O)c1cncc2c1cnn2-c1ccc(F)cc1)c1ccnc(S(C)(=O)=O)c1 | -0.38 °C | 0.28 °C |
| CC[C@@H]1C(=O)N(C)c2cnc(Nc3ccc(C(=O)NC4CCN(C)CC4)cc3OC)nc2N1C1CCCC1 | 6.02 °C | 0.07 °C |
| Fc1ccc(Cl)cc1-c1nc(Nc2ccncc2)c2nccnc2n1 | -2.28 °C | -1.86 °C |
| N#Cc1c(SCc2csc(-c3ccc(Cl)cc3)n2)nc(N2CCCC2)c(C#N)c1-c1ccc(OCCO)cc1 | -0.25 °C | 0.42 °C |
| C[S+]([O-])c1ccc(-c2nc(-c3cccc(I)c3)c(-c3ccncc3)[nH]2)cc1 (configuration not stated) | -3.51 °C | -2.56 °C |
| O=C(CCCCCCc1ccccc1)c1ncc(-c2ccccn2)o1 | -1.06 °C | -0.23 °C |
| COc1cc(F)ccc1-c1cc(Nc2cc(CS(C)(=N)=O)ccn2)ncc1F (configuration not stated) | 0.98 °C | -2.98 °C |
| COc1cc(C(N)=O)nc(-c2cccc(C#C[C@]3(O)CCN(C)C3=O)c2)c1 | -0.77 °C | -0.62 °C |
| Fc1ccc(-c2nc(-c3ccc4ccccc4c3F)[nH]c2-c2ccncc2)cc1 | -0.46 °C | -0.4 °C |
| CC(C)(O)c1cn(-c2ccc(-c3cccc(S(C)(=O)=O)c3)cc2)c(C(C)(C)c2ccccc2Cl)n1 | -4.36 °C | -3.39 °C |
| N#Cc1ccc(C#CC[C@@H](C#N)NC(=O)[C@H]2CCCCN2)cc1F | -1.11 °C | 0.64 °C |
| Cc1cc(-c2cnc(N)c3c(-c4ccc5scnc5c4)csc23)n(C)n1 | -1.04 °C | -1.95 °C |
